Measurements as given in PubChem BioAssay (Tox21).
Calls of active or inactive are those of the source. Calls follow the shape of the dose curve; as a rule, active = well fitted curve in the direction sought with a large enough effect in the repeat runs; inconclusive = weak or mixed curves; inactive = flat fitted curve, though single readings scatter.

Test: qHTS assay to test for compound auto fluorescence at 535 nm (green) in HEK293 cells (AID 720680)
Conditions: green autofluorescence 485/535 nm; series mostly up to 91.3 µM
For `O=C(N/N=C/c1ccc([N+](=O)[O-])o1)c1cc([N+](=O)[O-])cc([N+](=O)[O-])c1O`, the outcome was “inactive”. In the case of `C=CC(=O)OCC`, the outcome is reported as “inactive”. With `C=CCc1ccccc1O` the outcome was “inactive”. For `Nc1ccc2c(c1)Cc1ccccc1-2`, the outcome was “inactive”. With `C[C@H]1[C@@H]2Cc3ccc(O)cc3[C@@]1(C)CCN2C` the outcome was “inactive”. With `COC1=CC(=O)O[C@@H](/C=C/c2ccc3c(c2)OCO3)C1` the outcome was “inactive”. For `CCC(C)(C)c1ccc(O)c(C(C)(C)CC)c1`, the outcome was “inactive”. With `O=C(O)c1cc(I)cc(I)c1I` the outcome was “inactive”. In the case of `CCCCCBr`, the outcome is reported as “inactive”. In the case of `O=S(=O)(Cl)Cl`, the outcome is reported as “inactive”. In the case of `O=C(O)C(O)C(O)C(=O)O` (stereo unspecified), the outcome is reported as “inactive”. In the case of `Cc1ncc(C[n+]2csc(CCO)c2C)c(N)n1`, the outcome is reported as “inactive”. With `C[CH2][Hg][S]c1ccccc1C(=O)O` the outcome was “inactive”. In the case of `O=P(OCC(Br)CBr)(OCC(Br)CBr)OCC(Br)CBr` (stereo unspecified), the outcome is reported as “inactive”. For `CCCCCCCCCCCC[N+](C)(C)CCOc1ccccc1`, the outcome was “inactive”. In the case of `CCC1(CCC(C)C)C(=O)NC(=O)NC1=O`, the outcome is reported as “inactive”. For `O=[N+]([O-])O[C@H]1CO[C@H]2[C@@H]1OC[C@H]2O[N+](=O)[O-]`, the outcome was “inactive”. With `CCC(C)Cl` (stereo unspecified) the outcome was “inactive”. In the case of `[Cl-].[Cl-].[Hg+2]`, the outcome is reported as “inactive”. For `CC1(C)[C@H](C(=O)O[C@H](C#N)c2cccc(Oc3ccccc3)c2)[C@@H]1C=C(Br)Br`, the outcome was “inactive”. With `OC[P+](CO)(CO)CO` the outcome was “inactive”. In the case of `O=C(O)c1cc(Cl)ccc1Cl`, the outcome is reported as “inactive”. In the case of `C[N+]1(CCC(C(N)=O)(c2ccccc2)c2ccccc2)CCCCC1`, the outcome is reported as “inactive”. In the case of `COP(=O)(OC)OC(Br)C(Cl)(Cl)Br` (stereo unspecified), the outcome is reported as “inactive”. In the case of `Nc1cccc2ccccc12`, the outcome is reported as “inactive”. For `O=C(Cc1ccccc1)c1ccccc1`, the outcome was “inactive”. With `CCC1(CC)C(=O)NC(=O)NC1=O` the outcome was “inactive”. For `CC(C)(C)N(NC(=O)c1ccc(Cl)cc1)C(=O)c1ccccc1`, the outcome was “inactive”. In the case of `CC(=O)NNc1ccccc1`, the outcome is reported as “inactive”. In the case of `c1ccc2sc(SNC3CCCCC3)nc2c1`, the outcome is reported as “inactive”. For `CCC1CCC(=O)O1` (stereo unspecified), the outcome was “inactive”. For `O=C(O)CCCOc1ccc(Cl)cc1Cl`, the outcome was “inactive”. In the case of `O=[N+]([O-])c1cc(Cl)c(Cl)cc1Cl`, the outcome is reported as “inactive”. With `Nc1ccccc1C(=O)OCCc1ccccc1` the outcome was “inactive”. With `CC(C)(C)CC(C)(C)c1ccc(O)cc1` the outcome was “inactive”. For `CN1C(=O)CN=C(c2ccccc2)c2cc([N+](=O)[O-])ccc21`, the outcome was “inactive”. With `NC(=S)c1c(Cl)cccc1Cl` the outcome was “inactive”. With `CC(=O)OC(c1ccccc1)C(Cl)(Cl)Cl` (stereo unspecified) the outcome was “inactive”.

Test: qHTS assay to test for compound auto fluorescence at 460 nm (blue) in HEK293 cell free culture (AID 720681)
Conditions: cell-free medium, autofluorescence 405/460 nm (blue); series mostly up to 91.3 µM
How it was run: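 Compounds were added to cell-free DMEM with 10% FBS and fluorescence read directly. The blue channel used 405 nm excitation and 460 nm emission, with triamterene as the reference fluorophore.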
For `C=CC(=O)OCC`, the outcome was “inactive”. With `C=CCc1ccccc1O` the outcome was “inactive”. For `Nc1ccc2c(c1)Cc1ccccc1-2`, the outcome was “inactive”. With `C[C@H]1[C@@H]2Cc3ccc(O)cc3[C@@]1(C)CCN2C` the outcome was “inactive”. With `COC1=CC(=O)O[C@@H](/C=C/c2ccc3c(c2)OCO3)C1` the outcome was “inactive”. In the case of `CCC(C)(C)c1ccc(O)c(C(C)(C)CC)c1`, the outcome is reported as “inactive”. In the case of `O=C(O)c1cc(I)cc(I)c1I`, the outcome is reported as “inactive”. In the case of `CCCCCBr`, the outcome is reported as “inactive”. For `O=S(=O)(Cl)Cl`, the outcome was “inactive”. In the case of `O=C(O)C(O)C(O)C(=O)O` (stereo unspecified), the outcome is reported as “inactive”. For `O=P(OCC(Br)CBr)(OCC(Br)CBr)OCC(Br)CBr` (stereo unspecified), the outcome was “inactive”. With `CCCCCCCCCCCC[N+](C)(C)CCOc1ccccc1` the outcome was “inactive”. With `CCC1(CCC(C)C)C(=O)NC(=O)NC1=O` the outcome was “inactive”. In the case of `O=[N+]([O-])O[C@H]1CO[C@H]2[C@@H]1OC[C@H]2O[N+](=O)[O-]`, the outcome is reported as “inactive”. For `CCC(C)Cl` (stereo unspecified), the outcome was “inactive”. For `CC1(C)[C@H](C(=O)O[C@H](C#N)c2cccc(Oc3ccccc3)c2)[C@@H]1C=C(Br)Br`, the outcome was “inactive”. With `OC[P+](CO)(CO)CO` the outcome was “inactive”. For `O=C(O)c1cc(Cl)ccc1Cl`, the outcome was “inactive”. With `C[N+]1(CCC(C(N)=O)(c2ccccc2)c2ccccc2)CCCCC1` the outcome was “inactive”. In the case of `Nc1cccc2ccccc12`, the outcome is reported as “inactive”. In the case of `O=C(Cc1ccccc1)c1ccccc1`, the outcome is reported as “inactive”. With `CCC1(CC)C(=O)NC(=O)NC1=O` the outcome was “inactive”. For `CC(=O)NNc1ccccc1`, the outcome was “inactive”. For `c1ccc2sc(SNC3CCCCC3)nc2c1`, the outcome was “inactive”. For `CCC1CCC(=O)O1` (stereo unspecified), the outcome was “inactive”. In the case of `O=C(O)CCCOc1ccc(Cl)cc1Cl`, the outcome is reported as “inactive”. With `O=[N+]([O-])c1cc(Cl)c(Cl)cc1Cl` the outcome was “inactive”. For `CC(C)(C)CC(C)(C)c1ccc(O)cc1`, the outcome was “inactive”. In the case of `CN1C(=O)CN=C(c2ccccc2)c2cc([N+](=O)[O-])ccc21`, the outcome is reported as “inactive”. In the case of `CC(=O)OC(c1ccccc1)C(Cl)(Cl)Cl` (stereo unspecified), the outcome is reported as “inactive”.

Test: qHTS assay to test for compound auto fluorescence at 535 nm (green) in HEK293 cell free culture (AID 720682)
Conditions: cell-free medium, green autofluorescence 485/535 nm; series mostly up to 91.3 µM
How it was run: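 No cells present: wells hold DMEM supplemented with 10% FBS, into which compound or vehicle is pinned. Green emission is then recorded (485 nm excitation, 535 nm emission) and scaled to fluorescein.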
In the case of `O=C(N/N=C/c1ccc([N+](=O)[O-])o1)c1cc([N+](=O)[O-])cc([N+](=O)[O-])c1O`, the outcome is reported as “inactive”. In the case of `C=CC(=O)OCC`, the outcome is reported as “inactive”. For `C=CCc1ccccc1O`, the outcome was “inactive”. In the case of `Nc1ccc2c(c1)Cc1ccccc1-2`, the outcome is reported as “inactive”. For `C[C@H]1[C@@H]2Cc3ccc(O)cc3[C@@]1(C)CCN2C`, the outcome was “inactive”. With `COC1=CC(=O)O[C@@H](/C=C/c2ccc3c(c2)OCO3)C1` the outcome was “inactive”. For `CCC(C)(C)c1ccc(O)c(C(C)(C)CC)c1`, the outcome was “inactive”. In the case of `O=C(O)c1cc(I)cc(I)c1I`, the outcome is reported as “inactive”. With `CCCCCBr` the outcome was “inactive”. In the case of `O=S(=O)(Cl)Cl`, the outcome is reported as “inactive”. With `O=C(O)C(O)C(O)C(=O)O` (stereo unspecified) the outcome was “inactive”. In the case of `Cc1ncc(C[n+]2csc(CCO)c2C)c(N)n1`, the outcome is reported as “inactive”. For `C[CH2][Hg][S]c1ccccc1C(=O)O`, the outcome was “inactive”. In the case of `O=P(OCC(Br)CBr)(OCC(Br)CBr)OCC(Br)CBr` (stereo unspecified), the outcome is reported as “inactive”. In the case of `CCCCCCCCCCCC[N+](C)(C)CCOc1ccccc1`, the outcome is reported as “inactive”. With `CCC1(CCC(C)C)C(=O)NC(=O)NC1=O` the outcome was “inactive”. In the case of `O=[N+]([O-])O[C@H]1CO[C@H]2[C@@H]1OC[C@H]2O[N+](=O)[O-]`, the outcome is reported as “inactive”. With `CCC(C)Cl` (stereo unspecified) the outcome was “inactive”. In the case of `[Cl-].[Cl-].[Hg+2]`, the outcome is reported as “inactive”. With `CC1(C)[C@H](C(=O)O[C@H](C#N)c2cccc(Oc3ccccc3)c2)[C@@H]1C=C(Br)Br` the outcome was “inactive”. In the case of `OC[P+](CO)(CO)CO`, the outcome is reported as “inactive”. In the case of `O=C(O)c1cc(Cl)ccc1Cl`, the outcome is reported as “inactive”. In the case of `C[N+]1(CCC(C(N)=O)(c2ccccc2)c2ccccc2)CCCCC1`, the outcome is reported as “inactive”. For `COP(=O)(OC)OC(Br)C(Cl)(Cl)Br` (stereo unspecified), the outcome was “inactive”. With `Nc1cccc2ccccc12` the outcome was “inactive”. With `O=C(Cc1ccccc1)c1ccccc1` the outcome was “inactive”. For `CCC1(CC)C(=O)NC(=O)NC1=O`, the outcome was “inactive”. For `CC(C)(C)N(NC(=O)c1ccc(Cl)cc1)C(=O)c1ccccc1`, the outcome was “inactive”. In the case of `CC(=O)NNc1ccccc1`, the outcome is reported as “inactive”. With `c1ccc2sc(SNC3CCCCC3)nc2c1` the outcome was “inactive”. With `CCC1CCC(=O)O1` (stereo unspecified) the outcome was “inactive”. With `O=C(O)CCCOc1ccc(Cl)cc1Cl` the outcome was “inactive”. In the case of `O=[N+]([O-])c1cc(Cl)c(Cl)cc1Cl`, the outcome is reported as “inactive”. With `Nc1ccccc1C(=O)OCCc1ccccc1` the outcome was “inactive”. For `CC(C)(C)CC(C)(C)c1ccc(O)cc1`, the outcome was “inactive”. With `CN1C(=O)CN=C(c2ccccc2)c2cc([N+](=O)[O-])ccc21` the outcome was “inactive”. With `NC(=S)c1c(Cl)cccc1Cl` the outcome was “inactive”. With `CC(=O)OC(c1ccccc1)C(Cl)(Cl)Cl` (stereo unspecified) the outcome was “inactive”.
